Marburg entry inh = qHTS for inhibitors of binding or entry into cells for Marburg Virus. Marburg virus pseudotyped entry inhibition, cell reporter. Potency, µM (series often up to 37.8 µM), most hits filed as inhibitors. 1.8% of 300,000 active. AID 540276, 2011; calls by dose curve; tested in HEK293 cells
LASV entry inh = qHTS for Inhibitors of binding or entry into cells for Lassa Virus | 1.2% of 300,000 active | AID 540256, 2011 | Potency, µM (top dose mostly 37.9 µM), actives largely listed as inhibitors | Lassa virus pseudotype entry inhibition, cell reporter; calls by dose curve; tested in HEK293 cells; note: nearly all actives have a fitted effect of over 50% in size
HCV inh = qHTS Assay for Inhibitors of Hepatitis C Virus (HCV) | Huh7.5.1 HCVcc-Cre infection, luciferase reporter, 44 h | Potency, µM (highest dose often 41.8 µM), usual class: inhibitors | 3.4% of 340,000 active; active = well fitted inhibition curve with a large enough effect; inconclusive = small, poorly fitted or top-dose-only effect, or another doubt; inactive = no such curve, though single readings can be large or run the other way
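Whole-lifecycle infectious HCVcc-Cre system; cells 1,000/well, compound then virus (~0.5 moi) added 4 h after plating, 44 h culture. Luciferase read 15 sec following 15 min substrate incubation, room temp.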
FMDV inh = High Throughput Screening for Foot and Mouth Disease Virus Antivirals; FMDV antiviral cell-based qHTS; Potency, µM (highest dose often 57.9 µM), hits mostly inhibitors; 1.2% of 410,000 active; calls by dose curve; tested in HEK293T cells; note: read-out not given here; nearly all actives have a fitted effect of over 45% in size
HCMV antiviral = qHTS Assay for inhibitors of the human cytomegalovirus (HCMV) | 4.5% of 410,000 active | HFF cells, HCMV-luciferase reporter, 72 h; active compounds read low | activity change, negative = inhibition, % at 57.5 µM; in the data active = activity change below about -60%; inconclusive = no clear call, values can overlap the other calls; inactive = above about -39%
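Luciferase read-out from HCMV-luciferase-infected HFFs (MOI 1 PFU/cell) 72 h post infection at 37C; compounds added after 16 h cell attachment; activity normalized between buffer-only basal and Salinomycin (10uM) inhibitor controls.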
Hits are given with their value; . = inactive; ? = inconclusive; / = no result shown; ! = repeats disagree. An excerpt weighted towards active compounds, which were near 7.9% of everything screened.

SMILES	Marburg entry inh	LASV entry inh	HCV inh	FMDV inh	HCMV antiviral
COc1ccccc1C1NC(=O)NC(C)=C1C(=O)OCC1CCCCC1 (stereo not drawn)	/	/	/	?	.
COc1ccc(C(=O)N/N=C/c2ccc3cccc(OCc4ccccc4)c3n2)cc1	?	?	8.9µM	.	.
CCn1c(=O)n(CC)c2cc(N3CCCC3)c(NC(=O)c3cccc(Cl)c3)cc21	/	/	6.3µM	?	.
Cc1ccc(C)c(C(=O)N(C)CC(=O)Nc2ccccc2C(F)(F)F)c1	/	/	.	.	.
O=C1NC(=O)N(c2ccc(Cl)cc2)C(=O)/C1=C\c1ccc(Sc2nc3ccccc3[nH]2)o1	?	?	.	.	.
O=C(Nc1ccc(Oc2ccc(NC(=O)Nc3ccc([N+](=O)[O-])cc3)cc2)cc1)Nc1ccc([N+](=O)[O-])cc1	.	.	5.6µM	?	-95
C[C@@H]1CN(Cc2ccc3c(c2)CN(Cc2cccn2-c2ccc(Cl)cn2)CCO3)C[C@H](C)O1	/	/	/	.	/
Cc1ccc(S(=O)(=O)Nc2ccc(NC(=O)CN3CCCCC3)c(Cl)c2)cc1	?	.	.	.	-102
CSC1=NC(C)(C)C=C(/C=C/c2ccc(Cl)cc2Cl)N1	?	.	?	?	-87
Nc1ncncc1-c1ccc2ccccc2c1	/	/	.	.	-75
CC(=O)c1cccc(NC(=O)c2cccc(NC(=O)c3ccco3)c2)c1	.	.	.	.	.
COc1ccc(CN2CCN(Cc3ccc(Br)cc3)CC2)c(OC)c1OC	/	/	13µM	?	-68
COc1ccc(OCC(=O)N2CCN(C(=O)c3ccc(F)cc3)CC2)cc1	.	.	.	.	.
C[C@@H]1ON(C)[C@H]2C[C@H]3c4[nH]c5ccccc5c4CCN3C[C@@H]12	/	/	/	.	.
COc1ccc(/C=C/C(=O)Nc2ccc3nc(N4CCC(C)CC4)cc(C)c3c2)cc1	.	.	/	?	.
O=C1CC(c2nc3ccccc3[nH]2)CN1c1cccc(C(F)(F)F)c1 (stereo not drawn)	.	?	.	?	-96.4
COC(=O)N[C@H](C(C(=O)OC)=C(C)NCc1ccccc1)c1ccc(Cl)cc1	.	/	/	/	/
O=C(NC(=S)Nc1cccc(NC(=S)NC(=O)c2ccco2)n1)c1ccco1	.	.	?	.	-116
O=C1CC(c2ccccc2)Cc2nc(N3CCc4ccccc4C3)ncc21 (stereo not drawn)	.	15µM	.	.	.
CCN(CC)CCCN(C(=O)c1ccco1)c1nc(-c2ccc(Cl)cc2)cs1	?	?	11µM	.	.
S=c1[nH]nc(CCCc2n[nH]c(=S)o2)o1	.	.	.	.	.
Cc1ccc(-c2cc(C(=O)N3CCCCCC3)no2)cc1	?	?	.	.	.
O=C(c1ccc2c(c1)OCO2)N1C[C@H]2[C@@H](c3ccccc31)[C@H](CO)N2C(=O)CC1CC1	/	/	/	/	.
COc1ccc(CNC(=O)CN2N=C(c3ccc(Cl)cc3)CCC2=O)cc1	/	.	/	.	.
COc1ccc(C(=O)C2CCCN(Cc3ccc(F)cc3F)C2)cc1F (stereo not drawn)	/	/	.	.	.
SMILES	Marburg entry inh	LASV entry inh	HCV inh	FMDV inh	HCMV antiviral
COc1ccc(CN2CCC(Cc3ccccc3)CC2)cc1OC	/	/	?	.	.
COc1cc(CNc2ccc(S(N)(=O)=O)cc2)ccc1OCc1ccccc1F	/	/	11.2µM	.	?
COc1ccc(C(C)=O)cc1COC(=O)c1cc2ccccc2cc1O	.	?	.	.	.
COc1ccc(NC(C)C(=O)Nc2cccc(S(=O)(=O)N3CCOCC3)c2)cc1OC (stereo not drawn)	/	/	12.6µM	?	?
S=C(Nc1ccc(Cl)cc1)NC1CCN(Cc2ccccc2)CC1	?	?	11µM	?	.
COc1ccc(S(=O)(=O)NNC(N)=S)cc1	.	.	.	.	.
CC(=O)N1CCc2c(sc3c2c(=O)n(-c2cc(Cl)ccc2C)c(=O)n3Cc2ccccc2F)C1	.	/	/	.	.
COc1ccc(C(=O)N2CCN(Cc3ccccc3)CC2)cc1[N+](=O)[O-]	/	/	?	.	.
O=C(NCc1csc2ccccc12)Nc1cc(Cl)cc(Cl)c1	?	.	?	?	-62
CCOC(=O)N/N=C/c1cn(CCCOc2ccc(C)cc2)c2ccccc12	7.1µM	?	.	.	.
COc1ccccc1-n1c(=O)c(C#N)c(-c2ccc([N+](=O)[O-])cc2)c2cc(C(=O)c3cc(F)ccc3O)cnc21	.	?	.	.	?
COc1ccc(-n2c(-c3ccc(Br)cc3)c[n+]3c2CCCCC3)cc1	?	?	.	.	-87.3
CC(CNC(=O)c1cc(COc2ccc3ncccc3c2)on1)c1ccccc1 (stereo not drawn)	?	?	?	?	-76
CCOC(=O)N/N=C1\CC(C)CC(C)(C)C1 (stereo not drawn)	.	.	.	.	.
Clc1ccc(CCNc2ncnc3c2c(-c2ccccc2)cn3-c2ccccc2)cc1	/	.	/	.	.
COc1ccccc1NC(=O)C1=C(C)Nc2nc(SCc3ccccc3)nn2C1c1cccc(O)c1 (stereo not drawn)	.	?	/	.	.
O=C(NCc1cccnc1)c1cnn(-c2nccc(-c3cccs3)n2)c1C1CC1	/	/	/	.	/
Cc1cc(C)c2nc(NC(=O)c3ccc4c(=O)n5c(nc4c3)CCCCC5)sc2c1	/	/	?	.	-72
O=C(/C=C/c1cccs1)Nc1ccc(Br)cn1	?	?	.	.	-66.1
COc1cccc(/C=C2/SC(=S)N(CCCC(=O)Nc3ccc(O)cc3)C2=O)c1	/	/	?	.	-99
Clc1cccc(CNc2cc(-c3ccccc3)nc3nncn23)c1	?	?	/	?	-62
Cc1cc(C(=O)CSc2nnc(Nc3ccccc3)s2)c(C)n1CC1CCCO1 (stereo not drawn)	.	.	?	.	.
CC(=O)Nc1cccc(-c2cnc(N)c(C(=O)c3cccnc3)n2)c1	/	/	11µM	.	/
COc1cc(=O)n2c(c1C(=O)N(C)Cc1nonc1C)CCN(C(=O)c1cc(C)ccc1C)CC2	/	/	/	.	/
COc1cc([C@@H](NC(=O)C(F)(F)F)C2CCCCC=C2c2ccccc2)cc(OC)c1OC (stereo partly drawn)	.	.	/	/	/
SMILES	Marburg entry inh	LASV entry inh	HCV inh	FMDV inh	HCMV antiviral
CCN(CC)S(=O)(=O)c1cccc(NC(=O)COc2ccc(C#N)cc2OC)c1	.	.	?	?	.
CCOC(=O)N1CCN(C(=O)CNS(=O)(=O)c2c(C)cc(C)cc2C)CC1	.	/	.	.	.
O=C1/C(=C/c2ccccc2F)SC(=S)N1CCC(=O)N1CCCCC1CCO (stereo not drawn)	?	?	?	.	-84
CCN1CCN(c2cc(C)c3cc(NC(=S)NCCCOC)ccc3n2)CC1	/	/	.	.	.
COc1ccc(NC(=O)c2ccccc2[N+](=O)[O-])cc1	.	.	.	.	?
CCN(Cc1ccccc1)C(=O)CCNS(=O)(=O)c1ccc2c(c1)CC(C)N2C(C)=O (stereo not drawn)	/	.	?	.	-72!
CN(CCCNC(=O)c1cc2c(=O)n(C)c3ccccc3c2s1)Cc1ccccc1	?	.	/	.	.

Compound activity (PubChem)
